Experimental data published in PubChem BioAssay.
The source made the active and inactive calls.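 The calls were made as follows, unless noted: active = inhibition of the reporter signal at or above 50%; inactive = inhibition below 50%.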

Tests used:
[1] = inhibitors of TNFa-induced NFkB p65 translocation, primary screen, imaging, HUVEC, MLSMR starter and 10KST1 sets (AID 438;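 active = inhibition above 20% together with a positive visual image hit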;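 also: compound added about 3h40 before a 20 min TNFalpha stimulation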;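 as to inhibition: signal is the nuclear over cytoplasmic p65 intensity ratio per well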); details: HUVEC TNFa-induced p65 nuclear translocation; cell count: measured here: nuclei count (cytotoxicity indicator), at 2.08 µM; inhibition: at 2 µM, stronger effect = higher value, 0% TNFa-plus-vehicle, 100% no-TNFa wells
[2] = reduction of polyQ htt aggregates in cells – imaging, exon1htt(103Q)mCFP cells, high-content imaging, primary screen (AID 483;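 active = visual image review flags a hit and inhibition of aggregation exceeds 20%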;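 also: compound exposure lasted 3 days before fixation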;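 as to nuclei count: percent of the per-plate median nuclei count of sample wells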); details: exon1htt(103Q)mCFP cell line, aggregate imaging, at 2 µM; inhibition of aggregation: stronger effect = higher value; nuclei count: measured here: cell count, toxicity
[3] = endothelial E-selectin expression blockers – imaging, HUVEC, immunofluorescence, MLSMR starter and 10KST1 sets, primary screen (AID 487;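 active = visually confirmed hit in the image check and inhibition above 20%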;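 as to inhibition: signal is fraction of cell area covered by stained E-selectin grains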;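 as to nuclei count: 100% = median nuclei count of all wells on the same plate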); details: HUVEC TNFalpha-induced E-selectin immunofluorescence imaging, at 2 µM; inhibition: stronger effect = higher value; nuclei count: measured here: cell number, toxicity
[4] = Primary imaging screen for DUSP6 inhibitors that restore phospho-Erk in transfected HeLa cells, chemical complementation (AID 609;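 active = compounds giving at least 50% inhibition in the cell-based MKP-3 phosphatase rescue imaging test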;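 as to inhibition: phospho-Erk level distribution per well compared with pooled transfected vehicle control wells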); details: HeLa MKP-3 transfected, phospho-Erk imaging KS statistic, at 10 µM, cells stimulated with TPA for 15 min
[5] = biological target: Dual specificity protein phosphatase 6 (Homo sapiens) (UniProt Q16828); test: as above; details: HeLa MKP-3 transfected, phospho-Erk imaging KS statistic; at 10 µM; stronger effect = higher value; cells stimulated with TPA for 15 min
[6] = biological target: Voltage-gated potassium channel subunit beta-2 (Rattus norvegicus) (UniProt P62483); test: inhibitors of rat Kvbeta2 reductase activity – biochemical, NADPH fluorescence, primary screen (AID 622;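 active = fluorescence slope higher than the sample average by over 3 SD, cut at about -0.22 in these data, passing the limit was not always enough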;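 also: slope of raw intensity against log time taken from 70 to 1610 s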); details: recombinant KvBeta, 4-cyanobenzaldehyde reduction, at 10 µM, stronger effect = higher value
[7] = biological target: Voltage-gated potassium channel subunit beta-2 (Rattus norvegicus) (UniProt P62483); test: enhancers of rat Kvbeta2 NADPH turnover – biochemical, NADPH fluorescence, primary screen (AID 623;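 active = NADPH fluorescence slope more negative than the mean of all samples by about 3 SD, 99.7% confidence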;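 also: fluorescence intensity change per second fitted from 20 to 320 s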); details: Recombinant KvBeta, NADPH fluorescence decrease slope, 10 min; at 10 µM; stronger effect = lower value
[8] = biological target: Alpha-2C adrenergic receptor (Homo sapiens) (UniProt P18825); test: compounds altering alpha2C-coupled GIRK flux – cell-based, HEK293 alpha2C/GIRK1/2, thallium flux, primary screen (AID 624;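 active = fluorescence slope after compound addition differing from the mean of all screened samples at 99.7% confidence, in either direction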;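 also: slope of fluorescence ratio to pre-addition baseline per second over 15 to 24 s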); details: thallium flux BTC fluorescence, at 10 µM, actives lie on both sides
[9] = biological target: Muscarinic acetylcholine receptor M4 (Homo sapiens) (UniProt P08173); test: M4-linked GIRK flux change, two-sided – cell-based, HEK293 M4/GIRK, thallium flux, BTC-AM, M4 allosteric agonist project, primary screen (AID 625;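 active = fluorescence slope after compound addition differing from the mean of all tested samples at 99.7% confidence, mostly higher but some lower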;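 also: thallium influx through GIRK channels coupled to M4 in HEK293 cells with BTC-AM dye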); details: at 10 µM, actives lie on both sides
[10] = inhibitors of larval lipid processing in zebrafish, primary screen, whole organism, PED6 fluorescence, gall bladder and intestine (AID 686;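 active = a full or partial loss of lipid-probe fluorescence in the fish gall bladder, intestine or both, judged by eye; inactive = no fluorescence loss, or compound toxic to the fish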;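 also: larvae 5 to 7 days old with five fish per well; signal comes from phospholipase A2 cleavage of quenched PED6 carried via bile; overnight exposure to compound and PED6 before scoring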); details: Zebrafish larvae PED6 lipid processing, fluorescence scoring; screened at 20 µM (by protocol)
[11] = loss of swimming-algae plug formation – whole organism, Chlamydomonas reinhardtii, WT vs cilia-less mutant, absorbance, 96-well, primary screen (AID 463189;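 active = inhibition at or above 50% relative to wild type and mutant plate controls; inactive = inhibition below 50%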;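 also: 0% = wild type cc124 cells in DMSO and 100% = ciliumless bld1 mutant cells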); details: Chlamydomonas reinhardtii gravitaxis, OD600 absorbance, 2 days; at 10 µM; stronger effect = higher value
[12] = blockers of RIG-like receptor reporter activation – cell-based, Sendai virus stimulus, luciferase, 10K MLSCN set, TLR/RLR signaling modifier project, primary screen (AID 602276;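 active = inhibition at or above 50% at 10 µM; inactive = inhibition below 50%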;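 also: firefly luciferase from ISG56 promoter only with Renilla not read in this screen; 0% = Sendai virus plus DMSO and 100% = medium plus DMSO without virus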); details: HEK293 RL24 IRF3 luciferase reporter, at 10 µM, stronger effect = higher value
[13] = TLR3 IRF3 reporter activation blockers – cell-based, poly I:C stimulus, luciferase, 10K MLSCN set, primary screen (AID 602277); details: HEK293-TLR3 RL24 IRF3 luciferase reporter, at 10 µM, stronger effect = higher value
[14] = measured here: cell density z-score
[15] = measured here: nuclear c-Myc green intensity z-score
[16] = measured here: nuclear pErk red intensity z-score, stronger effect = higher value

Muscarinic acetylcholine receptor M4 (Homo sapiens), sequence (P08173 whole entry, looked up): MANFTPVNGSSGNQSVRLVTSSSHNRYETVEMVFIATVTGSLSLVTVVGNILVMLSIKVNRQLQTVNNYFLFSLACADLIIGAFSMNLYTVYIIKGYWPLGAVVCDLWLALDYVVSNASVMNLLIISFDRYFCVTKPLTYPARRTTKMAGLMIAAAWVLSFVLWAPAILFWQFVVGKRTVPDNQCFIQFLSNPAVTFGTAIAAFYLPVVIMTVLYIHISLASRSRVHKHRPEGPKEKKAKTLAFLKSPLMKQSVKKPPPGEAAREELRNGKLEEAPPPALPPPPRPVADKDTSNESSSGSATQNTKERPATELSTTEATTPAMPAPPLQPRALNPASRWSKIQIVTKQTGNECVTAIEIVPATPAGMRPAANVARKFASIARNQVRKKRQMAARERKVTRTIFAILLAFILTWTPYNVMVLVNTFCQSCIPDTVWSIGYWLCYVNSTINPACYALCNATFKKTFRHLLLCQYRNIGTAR
Alpha-2C adrenergic receptor (Homo sapiens), sequence (P18825 whole entry, looked up): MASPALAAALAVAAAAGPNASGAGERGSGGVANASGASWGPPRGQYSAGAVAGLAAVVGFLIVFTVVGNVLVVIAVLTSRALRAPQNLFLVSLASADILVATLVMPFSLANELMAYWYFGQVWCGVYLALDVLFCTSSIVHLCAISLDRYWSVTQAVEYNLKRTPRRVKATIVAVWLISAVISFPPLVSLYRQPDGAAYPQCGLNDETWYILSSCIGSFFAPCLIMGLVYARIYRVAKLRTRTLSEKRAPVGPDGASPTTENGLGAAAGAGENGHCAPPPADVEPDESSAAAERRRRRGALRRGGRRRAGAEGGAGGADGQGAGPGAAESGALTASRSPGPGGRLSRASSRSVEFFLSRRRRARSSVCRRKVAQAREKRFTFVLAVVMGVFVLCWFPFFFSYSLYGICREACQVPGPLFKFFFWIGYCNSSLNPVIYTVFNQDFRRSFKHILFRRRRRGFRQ
Voltage-gated potassium channel subunit beta-2 (Rattus norvegicus), sequence (P62483 whole entry, looked up): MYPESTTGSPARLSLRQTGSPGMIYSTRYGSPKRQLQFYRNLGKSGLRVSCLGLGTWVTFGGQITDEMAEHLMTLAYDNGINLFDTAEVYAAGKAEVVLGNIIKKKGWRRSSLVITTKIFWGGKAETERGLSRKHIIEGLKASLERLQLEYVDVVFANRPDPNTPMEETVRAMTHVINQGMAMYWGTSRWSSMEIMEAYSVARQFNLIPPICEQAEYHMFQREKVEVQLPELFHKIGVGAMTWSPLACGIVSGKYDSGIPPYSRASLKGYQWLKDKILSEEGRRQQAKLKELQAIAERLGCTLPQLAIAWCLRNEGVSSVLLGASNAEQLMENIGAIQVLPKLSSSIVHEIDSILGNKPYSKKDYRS
Dual specificity protein phosphatase 6 (Homo sapiens), sequence (Q16828 whole entry, looked up): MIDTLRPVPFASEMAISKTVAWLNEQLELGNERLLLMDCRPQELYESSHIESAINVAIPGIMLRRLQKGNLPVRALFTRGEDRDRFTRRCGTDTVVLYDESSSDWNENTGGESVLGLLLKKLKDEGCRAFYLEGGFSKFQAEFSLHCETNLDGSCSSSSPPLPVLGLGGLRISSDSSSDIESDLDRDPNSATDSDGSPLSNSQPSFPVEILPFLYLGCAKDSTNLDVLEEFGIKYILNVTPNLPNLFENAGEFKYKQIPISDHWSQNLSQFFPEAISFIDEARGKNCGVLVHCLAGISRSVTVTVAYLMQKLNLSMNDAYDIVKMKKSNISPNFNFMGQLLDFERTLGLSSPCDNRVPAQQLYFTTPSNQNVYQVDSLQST

| Compound | cell count [1] | inhibition [1] | inhibition of aggregation [2] | nuclei count [2] [%] | inhibition [3] | nuclei count [3] [%] | z-score [4, 14] | z-score [4, 15] | z-score [4, 16] | inhibition [5] | fluorescence slope [6] | NADPH fluorescence slope [7] | slope [8] | fluorescence slope [9] | outcome [10] | inhibition [11] | inhibition [12] | inhibition [13] |
| --- | --- | --- | --- | --- | --- | --- | --- | --- | --- | --- | --- | --- | --- | --- | --- | --- | --- | --- |
| C=CCNc1nnc(SC2CC(=O)N(c3ccc(OC)cc3)C2=O)s1 (configuration not stated) | 474 | -3.2% (inactive) | -17.3% (inactive) | 121 | -46.1% (inactive) | 151 | -0.38 | -0.537 | 0.655 | 5.95% (inactive) | -0.391 (inactive) | -3.8e-05 (inactive) | 0.00566 (inactive) | 0.00596 (inactive) | inactive | 34% (inactive) | 12.1% (inactive) | -1.97% (inactive) |
| CCN(CC)CCN1C(=O)C(O)=C(C(=O)c2cccs2)C1c1ccccn1 (configuration not stated) | 503 | 1.8% (inactive) | -4.1% (inactive) | 102 | -7.4% (inactive) | 120 | -0.956 | 0.653 | -1.67 | -0.608% (inactive) | -0.468 (inactive) | -0.000108 (inactive) | 0.00594 (inactive) | 0.0052 (inactive) | inactive | -9.88% (inactive) | 4.53% (inactive) | 12% (inactive) |
| CCOc1ccc2nc(SCC(=O)Nc3ncccn3)[nH]c2c1 | 478 | -3.6% (inactive) | -10.2% (inactive) | 111 | -10.6% (inactive) | 138 | -1.13 | -0.409 | 1.4 | 1.98% (inactive) | -0.358 (inactive) | -4.6e-05 (inactive) | 0.00651 (inactive) | 0.00652 (inactive) | inactive | 10.6% (inactive) | -10.6% (inactive) | 99.1% (active) |
| O=C(NCC(F)(F)F)N1CCOCC1 | 663 | 11.2% (inactive) | 14.7% (inactive) | 106 | -23.9% (inactive) | 102 | 0.272 | 0.0222 | 0.9 | -13.3% (inactive) | -0.508 (inactive) | -3.8e-05 (inactive) | 0.0049 (inactive) | 0.00517 (inactive) | inactive | 33.2% (inactive) | 9.24% (inactive) | 15.3% (inactive) |
| COC(=O)c1cc(Br)c(=O)n(-c2nccs2)c1 | 750 | -4.2% (inactive) | -14.3% (inactive) | 102 | -134% (inactive) | 142 | -1.41 | 0.813 | -2.4 | 38.2% (inactive) | -0.421 (inactive) | -5.6e-05 (inactive) | 0.00443 (inactive) | 0.00469 (inactive) | inactive | 6.75% (inactive) | -0.165% (inactive) | 1.38% (inactive) |
| CN(C)C(CN1C(=O)C2CC=CCC2C1=O)c1cn(C)c2ccccc12 (configuration not stated) | 665 | 2.5% (inactive) | 12.2% (inactive) | 99.9 | -48.8% (inactive) | 124 | -1.61 | 2.35 | 0.886 | -3.95% (inactive) | -0.474 (inactive) | -2.6e-05 (inactive) | 0.00544 (inactive) | 0.00462 (inactive) | inactive | -7.45% (inactive) | 24.3% (inactive) | 46.8% (inactive) |
| CC1(C2(O)CC(c3ccccc3)ON2)CCCCC1 (configuration not stated) | 623 | 1.7% (inactive) | 41.9% (inactive) | 65.3 | -10.4% (inactive) | 105 | -1.89 | -1.27 | 0.343 | -6.06% (inactive) | -0.516 (inactive) | -7.6e-05 (inactive) | 0.0054 (inactive) | 0.00556 (inactive) | inactive | 9.38% (inactive) | 2.61% (inactive) | 4.59% (inactive) |
| CN1CCN(c2nc3c(c(=O)n(C)c(=O)n3C)n2Cc2cccc3ccccc23)CC1 | 371 | 4.9% (inactive) | 6.9% (inactive) | 109 | -77.4% (inactive) | 102 | -0.546 | -0.191 | 0.82 | -13.1% (inactive) | -0.457 (inactive) | -6.9e-05 (inactive) | 0.00582 (inactive) | 0.0044 (inactive) | inactive | 28.5% (inactive) | 9.16% (inactive) | 19.8% (inactive) |
| CN1C(=O)c2c(sc3c2CCCC3)NC1c1ccccc1O (configuration not stated) | 432 | -5.1% (inactive) | -1.6% (inactive) | 97.6 | -128% (inactive) | 136 | 1.59 | -1.82 | 0.821 | -2.59% (inactive) | -0.47 (inactive) | -0.000117 (inactive) | 0.00476 (inactive) | 0.00402 (inactive) | inactive | 15.4% (inactive) | -8.68% (inactive) | -24.4% (inactive) |
| CCOC(=O)Cc1nnc(Nc2cccc(O)c2)c2ccccc12 | 621 | -1.7% (inactive) | -13.1% (inactive) | 99.2 | -46.3% (inactive) | 131 | -1.97 | 0.184 | 0.582 | -15.1% (inactive) | -0.457 (inactive) | -9.4e-05 (inactive) | 0.00496 (inactive) | 0.0057 (inactive) | inactive | -9.07% (inactive) | 0.504% (inactive) | -8.25% (inactive) |
| Cc1cc(NCC2CCCO2)n2c(nc3ccccc32)c1C#N (configuration not stated) | 481 | -3.7% (inactive) | 16.3% (inactive) | 95.7 | -9.7% (inactive) | 113 | -1.71 | 1 | 0.144 | 1.48% (inactive) | -0.356 (inactive) | -1.1e-05 (inactive) | 0.00569 (inactive) | 0.00588 (inactive) | inactive | -17.8% (inactive) | 16.8% (inactive) | 15.3% (inactive) |
| CCCc1nc(N2CCOCC2)c(C#N)c2c1CCCC2 | 496 | -5.5% (inactive) | -8.4% (inactive) | 89.6 | -58.9% (inactive) | 128 | -0.193 | 0.212 | -0.0343 | 5.35% (inactive) | -0.436 (inactive) | -0.000102 (inactive) | 0.00439 (inactive) | 0.00443 (inactive) | inactive | -4.21% (inactive) | 19.9% (inactive) | 22.6% (inactive) |
| CCOc1cc(C2Nc3ccccc3C(=O)N2c2ccccc2OC)ccc1O (configuration not stated) | 587 | -3.1% (inactive) | -2.3% (inactive) | 100 | -136% (inactive) | 124 | 0.614 | -1.2 | -0.417 | 9.07% (inactive) | -0.348 (inactive) | -3.8e-05 (inactive) | 0.0046 (inactive) | 0.0049 (inactive) | inactive | 2.2% (inactive) | -2.55% (inactive) | -13.2% (inactive) |
| COc1cccc(C2C(C(=O)c3cc4ccccc4o3)=C(O)C(=O)N2CCN(C)C)c1OC (configuration not stated) | 516 | -3.4% (inactive) | 31% (inactive) | 87.3 | -49.8% (inactive) | 124 | 0.445 | -1.47 | -1.27 | 22.7% (inactive) | -0.492 (inactive) | -4.6e-05 (inactive) | 0.0034 (inactive) | 0.00523 (inactive) | inactive | 20.6% (inactive) | 9.6% (inactive) | 6.82% (inactive) |
| CCOC(=O)C1=C(N)c2ccccc2CC1C(C)C (configuration not stated) | 579 | 9% (inactive) | -22.6% (inactive) | 108 | -86.6% (inactive) | 124 | 2.18 | -1.31 | -0.876 | 4.72% (inactive) | -0.46 (inactive) | -2.5e-05 (inactive) | 0.00503 (inactive) | 0.00588 (inactive) | inactive | 36% (inactive) | 17.7% (inactive) | 26.3% (inactive) |
| O=C(NCc1cccnc1)/C(=N\O)c1ccccc1 | 415 | -4.8% (inactive) | -9.8% (inactive) | 100 | -66.8% (inactive) | 97.2 | 0.444 | 0.0712 | -0.943 | 5.95% (inactive) | -0.424 (inactive) | 1.4e-05 (inactive) | 0.00513 (inactive) | 0.00494 (inactive) | inactive | -9.8% (inactive) | 6.94% (inactive) | 4.43% (inactive) |
| COc1cccc(NC(=O)CC2SC(=Nc3ccccc3)NC2=O)c1 (configuration not stated) | 593 | 2.2% (inactive) | 32.9% (inactive) | 84.1 | -29.5% (inactive) | 132 | -0.312 | -0.394 | 0.335 | 9.91% (inactive) | -0.37 (inactive) | -1.5e-05 (inactive) | 0.00453 (inactive) | 0.00596 (inactive) | inactive | 32.2% (inactive) | -8.37% (inactive) | 97.6% (active) |
| CC(C)CNC(=O)c1c(N)n(/N=C/c2ccccn2)c2nc3ccccc3nc12 | 533 | -2.3% (inactive) | -1.4% (inactive) | 105 | -33.4% (inactive) | 129 | 1.46 | -0.805 | -0.75 | 4.37% (inactive) | -0.43 (inactive) | -3.5e-05 (inactive) | 0.00506 (inactive) | 0.0059 (inactive) | inactive | 31.2% (inactive) | -0.468% (inactive) | -13.1% (inactive) |
| CCOC(=O)c1[nH]c2ccc(OC)cc2c1NC(=O)CCN1CCC(C)CC1 | 568 | -0.3% (inactive) | 6.8% (inactive) | 110 | -54.8% (inactive) | 115 | 0.39 | -0.288 | -0.933 | -8.59% (inactive) | -0.339 (inactive) | -3.9e-05 (inactive) | 0.00576 (inactive) | 0.00353 (inactive) | inactive | 29.3% (inactive) | -0.0655% (inactive) | 13.6% (inactive) |
